Measurements published in PubChem BioAssay (Tox21).
Results filed as inconclusive are left out. Active and inactive are the calls of the source. Unless noted, the call rests on the fitted dose curve; in most records, active means well fitted curve in the direction sought with a large enough effect in the repeat runs; inconclusive means weak or mixed curves; inactive means no such curve, though single readings can be large; an effect the other way counts as inactive or inconclusive.

Tests used:
[1] = qHTS assay to identify small molecule agonists of H2AX (AID 1224845; active means well fitted activation curve with a large enough effect in the signal ratio in the repeat runs, not every such curve was filed as active; the % refers to the signal ratio)
In short: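 Wild-type CHO-K1 cells, plated overnight, exposed 3hr at 37C to 15 concentrations (0.76% DMSO final). Lysed, then HTRF anti-pH2AX (S139) cryptate and anti-H2AX-d2 antibodies, 24 hr room temperature; 665/620 nm emission read.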

[2] = qHTS assay to identify small molecule agonists of the hypoxia (HIF-1) signaling pathway (AID 1224846; active means well fitted activation curve with a large enough effect in the signal ratio in the repeat runs, not every such curve was filed as active; the % refers to the signal ratio)
In short: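 Compounds added to ME-180 cells carrying hypoxia-response-element beta-lactamase reporter (0.5% dialyzed FBS, 5 h preplating), 17 h at 37C; agonist activity detected by CCF4-AM B/G FRET read-out.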

[3] = qHTS assay to identify small molecule agonists of H2AX - cell viability counter screen (AID 1224847; calls by dose curve; further: top concentration of the series differs between compounds; nearly all actives have a fitted effect of over 30% in size)
In short: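 After overnight plating of 1000 CHO-K1 cells per well, a 15-concentration compound series was applied for 3 hr at 37C. Luminescence from CellTiter-Glo, read following 30 min at room temperature, reflected cell viability.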

[4] = qHTS RealTime-Glo MT Cell Viability Assay in HepG2 cells - 24 hour (AID 1224867); further: nearly all actives have a fitted effect of over 50% in size
In short: (§1)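 Luminescence read-out: viable HepG2 cells reduce a prosubstrate to a NanoLuc substrate, giving a signal proportional to live cell number. Reads taken at 0, 8, 16, 24, 32 and 40 h of compound exposure at 37 C.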

[5] = qHTS RealTime-Glo MT Cell Viability Assay in HEK293 cells - 32 hour (AID 1224868); further: top concentration of the series differs between compounds; nearly all actives have a fitted effect of over 50% in size
In short: (§2)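 Nonlytic real-time viability readout: viable cells convert prosubstrate to NanoLuc substrate, giving luminescence proportional to live cell number. HEK293, 600 cells/well, compound added after 5 h, continuous culture at 37 C.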

[6] = A CellTox Green Cytotoxicity Assay to monitor cytotoxicity in HEK293 cells - 0 hour (AID 1224869); further: nearly all actives have a fitted effect of over 50% in size
In short: (§3)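 Fluorescence from a DNA-binding dye excluded by viable cells was measured repeatedly in the same HEK293 wells (600 cells/well) during continuous compound exposure at 37 C. Each assay gives one read point: 0, 8, 16, 24, 32 or 40 h.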

[7] = A CellTox Green Cytotoxicity Assay to monitor cytotoxicity in HEK293 cells - 40 hour (AID 1224871); further: nearly all actives have a fitted effect of over 45% in size
In short: as §3

[8] = qHTS RealTime-Glo MT Cell Viability Assay in HEK293 cells - 16 hour (AID 1224872); further: top concentration of the series differs between compounds; nearly all actives have a fitted effect of over 50% in size
In short: as §2

[9] = A CellTox Green Cytotoxicity Assay to monitor cytotoxicity in HEK293 cells - 24 hour (AID 1224875); further: series mostly up to about 77 µM; nearly all actives have a fitted effect of over 45% in size
In short: as §3

[10] = A CellTox Green Cytotoxicity Assay to monitor cytotoxicity in HepG2 cells - 16 hour (AID 1224876); further: nearly all actives have a fitted effect of over 45% in size; further: potency means the concentration at half of the fitted maximal effect
In short: (§4)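 Real-time cytotoxicity: fluorescence of a cell-impermeant cyanine dye binding DNA of dead HepG2 cells, measured repeatedly (0–40 h) during compound exposure at 37 C. Cells seeded 600/well with reagent, dosed after 5 h.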

[11] = qHTS RealTime-Glo MT Cell Viability Assay in HepG2 cells - 32 hour (AID 1224877); further: nearly all actives have a fitted effect of over 55% in size
In short: as §1

[12] = A CellTox Green Cytotoxicity Assay to monitor cytotoxicity in HepG2 cells - 24 hour (AID 1224878); further: nearly all actives have a fitted effect of over 45% in size; further: potency means the concentration at half of the fitted maximal effect
In short: as §4

[13] = A CellTox Green Cytotoxicity Assay to monitor cytotoxicity in HepG2 cells - 40 hour (AID 1224879); further: nearly all actives have a fitted effect of over 40% in size; further: potency means the concentration at half of the fitted maximal effect
In short: as §4

[14] = qHTS RealTime-Glo MT Cell Viability Assay in HEK293 cells - 0 hour (AID 1224880)
In short: (§5)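 Luminescence, which tracks viable cell number through reduction of the prosubstrate to a NanoLuc substrate, was read over continuous 37 C culture. Cells (600/well) were premixed with reagent and rested 5 h before 23 nL of compound in DMSO was pinned.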

[15] = qHTS RealTime-Glo MT Cell Viability Assay in HepG2 cells - 40 hour (AID 1224870); further: nearly all actives have a fitted effect of over 50% in size
In short: (§6)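 HepG2 cells (600/well) mixed with RealTime-Glo MT reagent, settled 5 h at 37 C/5% CO2 before compound addition. Nonlytic NanoLuc luminescence from viable-cell prosubstrate reduction read repeatedly during 40 h treatment at 37 C.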

[16] = qHTS RealTime-Glo MT Cell Viability Assay in HepG2 cells - 8 hour (AID 1224873); further: nearly all actives have a fitted effect of over 55% in size
In short: as §6

[17] = qHTS RealTime-Glo MT Cell Viability Assay in HEK293 cells - 40 hour (AID 1224874); conditions: RealTime-Glo luminescence; max response: active compounds read low; further: nearly all actives have a fitted effect of over 50% in size
In short: as §5

[18] = A CellTox Green Cytotoxicity Assay to monitor cytotoxicity in HEK293 cells - 32 hour (AID 1224881); further: nearly all actives have a fitted effect of over 40% in size
In short: as §3
On the % scale 0 is the no-effect control and ±100 the full control effect.

SCCCCCCCCS
active: Potency [10] 19.5 µM | Potency [12] 19.5 µM | Potency [13] 19.5 µM
inactive: Potency [1] | outcome [2] | Potency [3] | Potency [4] | Potency [5] | Potency [6] | Potency [7] | Potency [8] | Potency [9] | Potency [11] | Potency [14]

COC(=O)CC#N
inactive: Potency [1] | outcome [2] | Potency [3] | Potency [4] | Potency [5] | Potency [6] | Potency [15] | Potency [7] | Potency [8] | Potency [16] | max response [17] 9.57% | Potency [10] | Potency [11] | Potency [12] | Potency [13] | Potency [14] | Potency [18]

O=S(O)O
inactive: activation (H2AX phosphorylation) [1] -2.47% [at 31.6 µM] | activation [2] -0.609% [at 15.8 µM] | activity change, negative = cytotoxicity [3] 3.26% [at 31.6 µM] | activity change, negative = cytotoxicity [4] 3.99% [at 15.8 µM] | activity change, negative = cytotoxic [5] 13.4% [at 15.8 µM] | cytotoxicity [6] -3.65% [at 15.8 µM] | activity change, negative = cytotoxic [15] -0.0421% [at 15.8 µM] | cytotoxicity increase [7] -2.31% [at 15.8 µM] | activity change, negative = cytotoxicity [8] 5.35% [at 15.8 µM] | viability change, negative = cytotoxic [16] 3.13% [at 15.8 µM] | max response [17] 7.9% | cytotoxicity increase [10] -6.63% [at 15.8 µM] | activity change, negative = cytotoxic [11] 4.15% [at 15.8 µM] | cytotoxicity [12] -9.86% [at 15.8 µM] | cytotoxicity increase [13] -12.9% [at 15.8 µM] | activity change, negative = cytotoxicity [14] 10.2% [at 15.8 µM] | cytotoxicity increase [18] 0.593% [at 15.8 µM]

O=C(O)CCCCCCC(=O)O
inactive: Potency [1] | outcome [2] | Potency [3] | Potency [4] | Potency [5] | Potency [6] | Potency [7] | Potency [8] | Potency [16] | Potency [9] | Potency [10] | Potency [11] | Potency [12] | Potency [13] | Potency [14] | Potency [18]

CCCCCCCC(OC)OC
inactive: Potency [1] | outcome [2] | Potency [3] | Potency [4] | Potency [5] | Potency [6] | Potency [7] | Potency [8] | Potency [16] | max response [17] 5.48% | Potency [9] | Potency [10] | Potency [11] | Potency [12] | Potency [13] | Potency [14]

Brc1ccccn1
inactive: Potency [1] | outcome [2] | Potency [3] | Potency [4] | Potency [5] | Potency [6] | Potency [15] | Potency [7] | Potency [8] | Potency [16] | Potency [10] | Potency [11] | Potency [12] | Potency [13] | Potency [14]

CCOC(=O)COc1ccc(C)cc1
inactive: Potency [1] | outcome [2] | Potency [3] | Potency [4] | Potency [6] | Potency [15] | Potency [7] | Potency [8] | Potency [16] | max response [17] 0.285% | Potency [9] | Potency [10] | Potency [11] | Potency [12] | Potency [13] | Potency [18]

COc1cccc(OC)c1O
inactive: Potency [1] | outcome [2] | Potency [3] | Potency [4] | Potency [5] | Potency [6] | Potency [7] | Potency [8] | max response [17] 8.86% | Potency [9] | Potency [10] | Potency [11] | Potency [12] | Potency [13] | Potency [18]

C/C=C/CO
inactive: Potency [1] | outcome [2] | Potency [3] | Potency [4] | Potency [5] | Potency [6] | Potency [15] | Potency [7] | Potency [8] | max response [17] 8.59% | Potency [9] | Potency [10] | Potency [11] | Potency [12] | Potency [13] | Potency [14] | Potency [18]

C=C(C)C(=O)OCCC[Si](Cl)(Cl)Cl
inactive: Potency [1] | outcome [2] | Potency [3] | Potency [4] | Potency [5] | Potency [6] | Potency [15] | Potency [7] | Potency [8] | max response [17] -5.22% | Potency [9] | Potency [10] | Potency [11] | Potency [12] | Potency [13] | Potency [14] | Potency [18]

Cn1cnc2ncnc(N)c21
inactive: Potency [1] | outcome [2] | Potency [3] | Potency [4] | Potency [6] | Potency [15] | Potency [7] | Potency [8] | Potency [16] | Potency [10] | Potency [11] | Potency [12] | Potency [14]

OCCCS
inactive: Potency [1] | outcome [2] | Potency [3] | Potency [4] | Potency [5] | Potency [6] | Potency [7] | Potency [8] | Potency [16] | max response [17] 7.88% | Potency [9] | Potency [10] | Potency [11] | Potency [12] | Potency [13] | Potency [14] | Potency [18]

Cc1cc(C)c(C=O)c(C)c1
inactive: Potency [1] | outcome [2] | Potency [3] | Potency [4] | Potency [6] | Potency [15] | Potency [7] | Potency [8] | max response [17] 8.02% | Potency [9] | Potency [10] | Potency [12] | Potency [13] | Potency [18]

CC(C)=CCCC(C)CCOC(=O)C(C)C (centres undefined)
inactive: Potency [1] | outcome [2] | Potency [3] | Potency [4] | Potency [5] | Potency [6] | Potency [15] | Potency [7] | Potency [8] | Potency [16] | Potency [9] | Potency [10] | Potency [11] | Potency [12] | Potency [14] | Potency [18]

CCCCCCCCC(C)=O
inactive: Potency [1] | outcome [2] | Potency [3] | Potency [4] | Potency [6] | Potency [15] | Potency [7] | Potency [8] | Potency [16] | max response [17] 9.37% | Potency [9] | Potency [10] | Potency [11] | Potency [12] | Potency [18]

CCC(C)c1ccccc1 (centres undefined)
inactive: Potency [1] | outcome [2] | Potency [3] | Potency [4] | Potency [6] | Potency [15] | Potency [7] | Potency [8] | Potency [16] | Potency [9] | Potency [10] | Potency [11] | Potency [12] | Potency [13]
